Among the data in PubChem BioAssay AID1259343 (VanderVen Lab, College of Veterinary Medicine, Cornell …, 2017) are inhibition values, retold here.

The campaign covered roughly 6,200 compounds. About 2,900 (47%) were called active. So high a share suggests a set chosen from earlier hits. The list shows a part of the results. Values without a mark were called inactive. Rule as the data show it: active = inhibition above about 50%; inactive = the rest.

This experiment can be described thus: Mycobacterium tuberculosis growth inhibition, primary screen (AID 1259343). The following applies: inhibition: at 10 µM, hits give high values; outcome: 10 uM.
On to `COCc1ccccc1CNC(=O)CN1CCC(C)Sc2ccccc21` (stereo not given), for which the inhibition is -20.7%.
With `Nc1ncc(N=Nc2cccc(C(F)(F)F)c2)s1`, the inhibition was 2.91%.
For `CC(C)c1nc2c(c(=O)c3ccccc3n2C)c(=O)n1-c1ccccc1` the value was -10.5%; for `CCc1c(C)nc(-n2nc(C)cc2NC(=O)Cc2ccc(OC)cc2)[nH]c1=O`, 99.1% (active); for `OCCN(C=NC1=NN(c2cccc(C(F)(F)F)c2)CC1)CCO`, 83.2% (active).
With `N#Cc1ccc(OCCn2nccc2-c2ccncc2)cc1`, the inhibition was 61.2% (active).
For `O=C(CCc1nc(-c2ccncc2)no1)Nc1ccc(Oc2ccccc2)cc1`, the inhibition was 95.7% (active).
For `O=c1cc(CSc2nc3ncc(Cl)cc3[nH]2)nc2ccc(Br)cn12`, the inhibition is 101% (active).
As for `CCCc1nnc(-c2cc3ccccc3n2C)o1`, the inhibition is 69% (active).
For `COc1cccc(OCCCOc2ccc([N+](=O)[O-])cc2)c1` the value was 27.9%; for `CN1CC(CNC(=O)OCc2ccccc2)CC2c3cccc4c3c(cn4C)CC21` (stereo not given), 96.7% (active).
For `O=C(Nc1nnc(-c2ccc(Cl)cc2)o1)c1ccncc1` the value was 21.6%; for `O=S(=O)(NC1CCCCCC1)c1ccc(F)c(F)c1`, -47.6%.
On to `CCc1cc(C=NC2CCCCC2)c(O)s1`, for which the inhibition was 54.5% (active).
Then `Cc1ccc(OCC2CN(C(=O)COc3ccc(F)cc3)CCO2)cc1` (stereo not given), with 82.5% (active).
For the compound `COC(=O)c1cc(C)nc(N(C)C)c1C(=O)OC`, the inhibition was -14.7%.
Regarding `Cc1ccc(NC(=O)N(C)Cc2cccc(F)c2)c(Cl)c1`, the inhibition was 9.23%.
Regarding `CCOC(=O)c1sc(NN=C(C#N)C#N)c(C(=O)OCC)c1C`, the inhibition is 27.2%.
For `CCOc1ccc(N2C(=O)C3N=NN(Cc4cc(C(=O)OC)ccc4OC)C3C2=O)cc1` (stereo not given) the value was -31.4%; for `CN(Cc1nc(-c2ccc(C(F)(F)F)cc2)no1)CC(O)c1ccccc1` (stereo not given), 84.5% (active).
Consider `COc1ccc2c(=O)c3c(=O)n(-c4ccccc4)c(C)nc3oc2c1`, for which the inhibition was 12.6%.
Take `Cc1cc(C(=O)NCCc2ccc(Cl)cc2)c(C)o1`: the inhibition was 88.2% (active).
`CCCCc1ccc(N2C3=[N+](CCCS3)CC2(O)c2ccc(C)cc2)cc1` (stereo not given): the inhibition was 79.3% (active).
Turning to `O=C(NN=Cc1ccc(O)cc1)c1cc(-c2ccc(Cl)cc2Cl)n[nH]1`, the inhibition is 85.8% (active).
Then `Cc1nc(SCC(=O)N(C)Cc2ccsc2)c(C(N)=O)c(C)c1C`, with -7.74%; and `CCCCCCNC(=O)Nc1ccc(S(=O)(=O)Nc2ccc(CCNC[C@H](O)COc3ccc(O)cc3)cc2)cc1`, with 18.9%.
As to `Cc1cc(=O)n2[nH]c(C(F)(F)F)c(-c3ccc(Cl)cc3)c2n1`, the inhibition was 61.6% (active).
As to `CCCCCCCCc1nc(=S)[nH][nH]1`, the inhibition is 86.1% (active).
For `COc1ccc(Cl)cc1C(=O)Nc1cc(C)nn1-c1nc2c(c(=O)[nH]1)CCC2`, the inhibition was 95.5% (active).
Regarding `Cc1ccc(NC2OC(CO)C(O)C(O)C2O)cc1Br` (stereo not given), the inhibition is 84.8% (active).
As for `Cc1cc(=O)[nH]c(-n2nc(C3CC3)cc2NC(=O)c2ccc(F)cc2)n1`, the inhibition was 99.8% (active).
As to `Cc1ccn(CC(=O)N2CCC(C(=O)Nc3ccc(Oc4ccccc4F)cc3)CC2)n1`, the inhibition is 19.3%.
Then `C#CCCCCCCCCCCCC(O)CC(O)COC(C)=O` (stereo not given), with 93.3% (active); and `O=c1c2cc(-c3cccs3)nn2ccn1Cc1nc(-c2ccccc2)no1`, with 4.57%; and `CN(C1CCCCC1)S(=O)(=O)NCC1Cc2ccccc2O1` (stereo not given), with -12.8%.
Then `Cc1ccc(-c2nnc(-c3ccccc3N)[nH]c2=O)cc1C`, with 49.2%; and `Cc1cc(=O)[nH]c(SCc2cc(-c3ccco3)on2)c1C#N`, with 20.5%; and `CCCc1cc(=O)[nH]c(-n2nc(C)cc2NC(=O)c2cccs2)n1`, with 100% (active).
In the case of `CNc1nc2cnc(Nc3ccc(Oc4ccccc4)cc3)cc2n1CCOC`, the inhibition is 69.3% (active).
As for `S=C(NCC1CCCO1)Nc1ccc(N2CCCCC2)cc1` (stereo not given), the inhibition was 60.7% (active).
Then `CC(C)CCC(C)NC(=O)c1cc(O)cs1` (stereo not given), with 37.3%; and `COc1ccc(-c2ccc(S(=O)(=O)N3CCCCCC3)cc2)cc1`, with 81.1% (active); and `O=C(Nc1ccc(Oc2ccccc2F)cc1)C1CCN(C(=O)c2ccncc2)CC1`, with 90.8% (active).
Regarding `Cc1cc(=O)[nH]c(-n2nc(C)cc2NC(=O)c2ccc(C(F)(F)F)cc2)n1`, the inhibition was 98.6% (active).
For `O=c1ccc(-c2ccc(F)cc2)nn1Cc1ccc(Br)cc1` the value was 46.8%; for `CCOc1ccc(CCN=C=S)cc1OCC`, 97.5% (active); for `O=C(NNC(=O)C1C2C=CC(C2)C1C(=O)O)c1ccc(OC2CCCC2)cc1` (stereo not given), 97.7% (active).
Regarding `COc1cccc(-c2ccccc2NC(=O)C2CCN(CC(C)c3ccccc3)CC2)c1` (stereo not given), the inhibition was 74.2% (active).
For `COc1cccc(C(=O)NC(C)C23CC4CC(CC(C4)C2)C3)c1` (stereo not given) the value was 62.8% (active); for `O=C(NN=Cc1ccncc1)c1cc(-c2ccc(Cl)s2)[nH]n1`, 16.5%; for `CC(C)(C)c1ccc(Cn2cnc([N+](=O)[O-])n2)cc1`, 65.2% (active).
On to `CC(C)(C)c1ccc(-c2ccnc3nc(N4CCN(C(=O)c5ccc([N+](=O)[O-])o5)CC4)nn23)cc1`, for which the inhibition was 74.3% (active).
`N#Cc1ccccc1CNc1ccc(Br)cc1F`: the inhibition was -19.6%.
Then `Cc1cc(=O)[nH]c(-n2nc(-c3cccs3)cc2NC(=O)CC(C)(C)C)n1`, with -0.63%; and `O=C(Nc1nc2c(s1)CCN(Cc1ccccc1)C2)c1cccc(F)c1`, with 21.5%; and `Cc1ccc(-c2ncc(C(=O)NC(C)C)s2)c(C)c1`, with 61.8% (active).
Then `O=C(NCC(F)(F)F)c1cc(-c2ccc(Cl)cc2)n[nH]1`, with 72.2% (active); and `CC(=O)Nc1cc(C)nn1-c1nc(C)cc(=O)[nH]1`, with 100% (active); and `O=S(=O)(Nc1ccc(F)c(Cl)c1)c1ccc(Br)s1`, with 24.5%.
For `COc1ccc(N2C(=O)C3N=NN(Cc4cccc(C)c4)C3C2=O)cc1Cl` (stereo not given), the inhibition is 79.6% (active).
Consider `CCC(=O)Nc1sc2c(c1-c1nc3ccccc3s1)CCN(CC)C2`, for which the inhibition is 60.8% (active).
Consider `CC(C)(C)c1ccc(-c2csc(NC=C(C#N)C#N)n2)cc1`, for which the inhibition is 75.2% (active).
As for `CCCc1nnc(-c2cc3ccccc3[nH]2)o1`, the inhibition is 38.4%.
For the compound `O=C(O)C1CCN(C(=O)c2ccc(-c3ccc(Cl)cc3)s2)CC1`, the inhibition was 1.69%.
Turning to `COCc1ccc(CN2CCCC(C(=O)Nc3ccc(-c4cscn4)cc3)C2)o1` (stereo not given), the inhibition is 29%.
As for `O=C(c1cc(COc2cncc(Cl)c2)on1)N(CCO)Cc1cccs1`, the inhibition is 89.6% (active).
In the case of `Cc1ccc(C)c2sc(OC3CCN(S(=O)(=O)c4cccnc4)CC3)nc12`, the inhibition was 31.8%.
On to `O=c1ccc(-c2ccco2)nn1Cc1cccc2ccccc12`, for which the inhibition was 37%.
As to `COCCn1c(SC(C)C)nc2ccc(Br)cc2c1=O`, the inhibition was -18.7%.
Consider `O=C1c2ccccc2S(=O)(=O)N1c1ccc(Cl)cc1`, for which the inhibition is 60.5% (active).
As for `CC(C)N1CCc2c(sc(NC(=O)C3CC3)c2-c2nc3ccccc3s2)C1`, the inhibition is 0.31%.
Take `COc1ccccc1OCC(=O)N1CCC(Oc2nc3c(C)cccc3s2)CC1`: the inhibition was 20.8%.
Then `c1cc(-c2nc3cc(Oc4ccc5oc(-c6ccncc6)nc5c4)ccc3o2)ccn1`, with 32.7%; and `CN=c1scc(-c2ccco2)n1N=Cc1c(O)ccc2ccccc12`, with 54.4% (active); and `Cc1cnc(NC(=O)c2ccc(N(C)C3CCCCC3)cc2)s1`, with 45.9%.
On to `Cc1cc(=O)[nH]c(-n2nc(-c3cccs3)cc2N)n1`, for which the inhibition is -45.8%.
For the compound `CCn1nnc2c(=O)n(CC(=O)c3ccc(OC)cc3)cnc21`, the inhibition is 77.2% (active).
On to `O=C(C=Cc1ccc([N+](=O)[O-])cc1)c1ccc(F)cc1`, for which the inhibition is 25.8%.
For `Brc1ccc2c(c1)C1CC(c3cccs3)=NN1C(c1cccnc1)O2` (stereo not given), the inhibition was 97.9% (active).
`CC(=O)Nc1nc(-c2ccc(C)cc2)c(-c2ccccc2)s1`: the inhibition is 86% (active).
Regarding `Cc1ccc(/C=C/c2nc3scc(CC(C)C)c3c(=O)[nH]2)s1`, the inhibition was -12.6%.
Consider `O=[N+]([O-])c1c(-n2cccn2)nn(-c2ccccc2)c1C(Cl)Cl`, for which the inhibition was 101% (active).
For `O=C(CCc1nnc(Cc2ccc(-c3ccccc3)cc2)o1)NCCc1ccccn1`, the inhibition was 50.7% (active).
As to `CCOc1ccc(C(=O)Nc2cc(C)nn2-c2nc(C)c(CC)c(=O)[nH]2)cc1OCC`, the inhibition was -21.9%.
With `CCOc1ccc(N=C(Nc2ccc(OCC)cc2)SC)cc1`, the inhibition was -1.39%.
For `CCCC(C)NC(=O)Cn1cnc2cc(F)ccc2c1=O` (stereo not given) the value was 86.9% (active).
In the case of `Cc1ccc(CNc2nc3c(s2)CCCC3)cc1`, the inhibition was 74% (active).
For `c1nc(NC2CCCCCC2)c2c3c(sc2n1)CCC3` the value was 68% (active); for `Cc1ccc(NC(=O)C2CC(=O)N(C3CC3)C2)cc1C(F)(F)F` (stereo not given), 63.6% (active); for `O=C(CCl)NC(=O)NCc1cccs1`, -19.2%.
Turning to `COCCn1c(SCCc2ccccc2)nc2cc(Cl)ccc2c1=O`, the inhibition is 15.5%.
Consider `O=S(CCCOc1ccc(F)cc1)Cc1ccc(F)cc1Cl` (stereo not given), for which the inhibition was 89.6% (active).
Then `Cc1c(C2CCN(CCc3ccccc3)CC2)noc1-c1ccc(Cl)cc1`, with 88.1% (active); and `C(=NOCc1ccc(CON=Cc2ccccc2)cc1)c1ccccc1`, with 16.2%.
Consider `Cc1ccc(Nc2nc(-c3ccccc3)nc(Cl)c2N)cc1`, for which the inhibition is 45.9%.
Take `Clc1ccc2nc(SCCC3CCCCC3)[nH]c2c1`: the inhibition is 23.7%.
On to `Cc1nc2nc(CC(=O)N3CCOCC3)nn2c(C)c1Cl`, for which the inhibition was 52.5% (active).
As for `Cc1ccc(C)n1-n1c(C)nc2scc(-c3cccs3)c2c1=O`, the inhibition is 27.9%.
As for `Oc1ccccc1C1CC(c2ccc3c(c2)OCO3)=NC(c2cccc(F)c2)N1` (stereo not given), the inhibition is -19.4%.
With `CCCC(Nc1nc(-c2cccnc2)nc2c1cnn2C)c1cccs1` (stereo not given), the inhibition was 27.3%.
